# From ChEMBL document CHEMBL3988442, “University of Dundee, Small-Polar-MMV Screening Library” (2021)
# The campaign covered roughly 48,000 compounds. About 13,000 (27%) showed an effect of 50% or more. Some of the results follow.
# Tested on: Wolbachia pipientis
# Assay: Anti-Wolbachia Cell-Based Screen
# Assay type: functional
# Set-up: scale not given: in the data most compounds retested in dose-response had high values
# Settings: 5 µM
row,SMILES,Percent Effect
1,CC(C)C(=O)NC1CCN(Cc2cccc3c2OCCO3)CC1,6.757%
2,COCC(=O)N1CCC(=O)N(C2CCCC2)Cc2cc(F)ccc21,102.4%
3,Cc1nc2sccn2c1C(=O)N1CCn2nc(C(=O)NC3CC3)cc2C1,8.039%
4,O=C(O)C(F)(F)F.c1coc(CN2CCCn3c(nnc3Cn3cccc3)C2)c1,110.6%
5,CNC(=O)[C@H]1C[C@H]2OCC[C@H]2N(Cc2ccc(F)cc2)C1.O=C(O)C(F)(F)F,-9.122%
6,CC(C1CCN(Cc2c(Cl)cncc2Cl)CC1)N1CCN(C)CC1 (centres undefined),-10.06%
7,COc1ccc(C)cc1CN1CCCC1c1noc(C2CC2)n1 (centres undefined),18.68%
8,CCN1CCN(c2ncnc3c2CCN(C(=O)C2CC2)C3)CC1,-21.72%
9,COc1cc(C(C)NCc2c[nH]nc2C)ccc1OCCO (centres undefined),-5.579%
10,COc1cccc(CN(C)Cc2[nH]c3ccccc3c2C)c1O,10.98%
11,CCn1cc(Cn2cc(-c3cccc(C(C)N(C)C)c3)nn2)cn1 (centres undefined),-0.05647%
12,CN1CCC2(CCC1=O)CCN(C(=O)Cc1ccc(O)c(F)c1)CC2,0.2124%
13,Cc1nccn1CCCC(=O)N1CCCC(c2noc(C(C)C)n2)C1 (centres undefined),94.02%
14,CC(C)=CCS(=O)(=O)Cc1noc(CC(C)C)n1,-4.798%
15,CCS(=O)(=O)NC[C@]12COC[C@H]1CN(Cc1ccsc1)C2.O=C(O)C(F)(F)F,-7.396%
16,O=C(COC[C@]12COC[C@H]1CN(C1CCC1)C2)N1CCCC1.O=C(O)C(F)(F)F,91.79%
17,Cc1ccc(Nc2nccc(C3CN(CC(N)=O)C3)n2)nc1,-11.37%
18,O=C(O)C(F)(F)F.O=C(O)C(F)(F)F.O=C(O)c1cc2c(nc1-c1ccsc1)CCN(C1CCOC1)CC2 (centres undefined),-18.13%
19,O=C1c2c(O)cc(O)cc2O[C@@H](c2ccc(O)cc2)[C@@H]1O,0.6664%
20,O=c1[nH]c(N2CCCCC2)nc2nccc(-c3ccc4c(c3)OCO4)c12,81.44%
21,OC(COc1ccccc1)CN1CCC(c2ccn[nH]2)CC1 (centres undefined),2.003%
22,CC(NC(=O)NCCCn1ccnc1)c1ccc2c(c1)CCC(=O)N2 (centres undefined),-10.33%
23,CN1CCN(C(=O)CCn2nnc3ccccc32)CC(C(N)=O)C1 (centres undefined),138.2%
24,COC(=O)c1sccc1S(=O)(=O)N1CCC(Oc2cccc(C)n2)CC1,-4.236%
25,CC(C)NC(=O)N1CCC2(CC1)CN(C(=O)NC(C)C)CCO2,117%

row,SMILES,Percent Effect
1,COCCN1C(=O)[C@]2(CC[C@@H]3CN(C(=O)NC4CCCC4)C[C@@H]32)N=C1C,-7.65%
2,Cc1noc([C@@]23CCO[C@@H]2CCN(C(=O)CCC(C)C)C3)n1,4.63%
3,CCn1ccc2ccnc(CC3CN(C(=O)Cn4ccnc4C)C3)c21.O=CO,124.4%
4,CC(C)(C)c1coc([C@@H]2COCCN2Cc2ccccc2)n1,-6.681%
5,O[C@H]1COCCN(Cc2cccc(C(F)(F)F)c2)C1,1.348%
6,CCCNC(=O)c1cnc2n1CCCC2,-8.644%
7,CCn1ncc(CN2CCN(C(=O)Cn3cc(Br)c(C)n3)CC2)c1C,124.7%
8,COCCn1cc(NCc2c[nH]nc2-c2ccc(OC)cc2)cn1,-43.6%
9,Cc1ccsc1CCNC(C)C(=O)NC1CCCC1 (centres undefined),3.624%
10,COc1cccc(N2CCC(CNC(=O)NCc3ccco3)C2)c1 (centres undefined),2.217%
11,CN(C)[C@H]1CCCCN(Cc2ccccc2Cn2cccn2)C1,11.28%
12,COCC(=O)N1CCN(C(=O)C2CCCCC2)[C@@H](C(=O)OC)C1,-2.41%
13,Cc1nc(Nc2ncccn2)cc(C2CCCN2Cc2ncc[nH]2)n1 (centres undefined),97.78%
14,Cc1nc(-c2cn(CCN)nn2)n(-c2ccc3c(c2)CCC3)n1,-87.51%
15,Cc1nc(C)n(CC2CCCN2CCCc2nc3ccccc3o2)n1 (centres undefined),115.5%
16,CC(C)C(NC(=O)c1ccccc1F)C(=O)Nc1cnn(C)c1 (centres undefined),10.34%
17,Cc1c(C(=O)N2CCCC(n3cncn3)C2)cnn1C (centres undefined),111.3%
18,CNC(=O)C(C)(C)NC(=O)c1cc(COc2cccc(C(C)=O)c2)[nH]n1,5.939%
19,COc1nonc1NCn1nc(C)cc1C,152%
20,Cc1cccc(SC2CCN(C(=O)CCCS(N)(=O)=O)CC2)c1,79.05%
21,Cc1noc(C2CCN(C(=O)c3cc(Cl)c(Cl)n3C)CC2)n1,-8.55%
22,O=C(O)C(F)(F)F.O=C(c1ccco1)N1CCO[C@@H]2CN(Cc3nccs3)CC[C@@H]2C1,104%
23,O=C(C1CC=CC1)N1CC[C@@H]2O[C@H](COCC3CCOCC3)CC[C@@H]21,2.259%
24,Cc1nc(NCc2ccc(C)o2)cc(C(=O)N2CCOCC2)n1,-3.993%
25,CCC(CNC(=O)NCc1cc[nH]n1)N1CCCC1 (centres undefined),2.082%

row,SMILES,Percent Effect
1,COCC1CN(Cc2ccc(C)o2)Cc2ncn(CC3CC3)c21 (centres undefined),4.542%
2,O=C(NCCN1CCOCC1)C(OC1CCCC1)c1ccccc1 (centres undefined),1.172%
3,O=C1CCCN1C1CCCN(CCn2cc(Cl)cn2)C1 (centres undefined),92.68%
4,CS(=O)(=O)N1CCCC12CCCN(C(=O)c1ccnnc1)C2 (centres undefined),0.7841%
5,CC(NC(=O)NCCNc1ccccn1)c1cccs1 (centres undefined),84.24%
6,CC1=C[C@@H](CC#N)[C@H](C(C)C)C[C@H]1CC(=O)N1CCN(C)CC1,13.63%
7,C[C@@H]1CN(c2ccc(Cl)cn2)C[C@]1(C)O,110.4%
8,Cc1csc(CCNC(=O)c2ccc(N(C)C)c(F)c2)n1,-10.73%
9,Cc1cc(CN(C)CC2CCCCC2)no1,-1.2%
10,CN1C[C@@H](NC(=O)C(C)(C)C)C[C@H]1C(=O)NCc1ncc[nH]1,-5.014%
11,CCO[C@H]1CC[C@H]2[C@H]1OCCN2C(=O)CC1=CCCCC1,80.53%
12,Cc1ccc(CN2Cc3nccn3CC(Cn3cncn3)C2)s1.O=C(O)C(F)(F)F (centres undefined),96.42%
13,COc1ccccc1-n1cc(C(=O)NCCCn2ccnn2)cn1,105.8%
14,CCSc1cc(C(=O)N(CC(F)F)C(C)C)ccn1,-6.776%
15,Cc1ccc(=O)n(CC2(O)CCN(Cc3ccsc3)CC2)n1,-12.71%
16,Cc1ccc(CN2CCN(Cc3ccncc3)[C@@H]3CS(=O)(=O)C[C@@H]32)cc1,9.085%
17,Cc1nc(C)n(C2CCCN(C(=O)CCc3ccncc3)C2)n1 (centres undefined),4.522%
18,Cc1ccc(C(=O)N2Cc3ccccc3C2)cc1N1CCNC1=O,-8.111%
19,Cc1nc(CN2CCC3(CCCO3)CCC2=O)no1 (centres undefined),31.71%
20,COc1ccc(CNCC2CCN(c3ccccc3OC)C2)cc1O (centres undefined),114.3%
21,CCCc1n[nH]c(C2CN(C(=O)c3ccc4c(c3)COC4)CCO2)n1 (centres undefined),124.9%
22,CCO[C@H]1CN(CC2CCOCC2)[C@@H]2CCCO[C@H]12.O=C(O)C(F)(F)F,93.44%
23,CCCN1CCCC2(CCN(S(=O)(=O)N3CCC(OC)CC3)C2)C1=O (centres undefined),-17.89%
24,CNC(=O)c1ccc(CNC(=O)c2ccc(Cl)cc2F)cc1,6.561%
25,COc1ccc(-n2c(SCC(=O)O)nnc2-c2cn[nH]c2)cc1,-10.86%

row,SMILES,Percent Effect
1,CC(c1ccco1)N(C)Cc1cccc(C(=O)Nc2nccn2C)c1 (centres undefined),19.16%
2,CC(C)NC(=O)N1CCC2(CC1)CC[C@@]1(C(=O)N(C)C)CN(C)C[C@@H]21,-18.22%
3,COCC1CC2(CCN(Cc3ccc(OC)cc3)CC2)CN1C(C)C.O=C(O)C(F)(F)F.O=C(O)C(F)(F)F (centres undefined),-13.29%
4,CC(=O)NCC1CCN(c2ccnc3ccc(Br)cc23)CC1,3.515%
5,CO[C@H]1CC[C@H]2[C@H]1OCCN2C(=O)C1=CCCC1,2.583%
6,CCN1CCCC(c2c(-c3ccccc3)ncn2Cc2csc(N)n2)C1 (centres undefined),4.265%
7,COc1cc2cc3c(nc2cc1OC)OCCN(CC1CC1)C3,154.4%
8,COc1ccc(OCc2nc(C(=O)N3C[C@H](O)[C@@H](N(C)C)C3)co2)cc1,-35.76%
9,O=C(NCC1(O)CCSCC1)c1nccc2ccccc12,-4.929%
10,COCc1ccccc1C(=O)N(C)Cc1ncc(C)c(OC)c1C,29.72%
11,Cn1cccc1-c1cc(C(=O)NCCCc2csc(N)n2)[nH]n1,-5.944%
12,C1CC(N2C[C@@H]3COC[C@]3(COCC3CCOCC3)C2)C1.O=C(O)C(F)(F)F,101.5%
13,CC(C)(C)c1noc(CN2CCN(C(=O)c3ccco3)CC2)n1,-32.87%
14,Cn1c(=O)oc2ccc(NC(=O)N3CCc4ccccc4C3)cc21,3.021%
15,Cc1ccccc1CS(=O)(=O)CC(=O)N(C)Cc1cccc(F)c1,-33.07%
16,CN(C)[C@@H]1CN(C(=O)c2cc3cccc(F)c3[nH]2)C[C@H]1O,116.9%
17,O=C(C1CC(F)(F)C1)N1C[C@@H]2CN(CC3CCCC3)CCO[C@@H]2C1.O=C(O)C(F)(F)F,97.34%
18,CC(Cn1ccnc1)NC(=O)NCCc1ccc2c(c1)OCCO2 (centres undefined),0.8239%
19,COC(=O)NCC(=O)N1CCCCC1c1nc2cc(F)ccc2[nH]1 (centres undefined),-29.13%
20,COc1ccc(NC(=O)Cn2nc(C)c(C(C)=O)c2C)cc1,9.099%
21,O=C(C[C@@H]1COC[C@H]2CN(CC3CC3)C[C@@H]12)N1CCCCO1.O=C(O)C(F)(F)F,-10.75%
22,CCOc1ccc(NC(=O)Cc2cc(C)[nH]n2)cc1CO,-2.214%
23,CN(C)Cc1noc2c1CN(C(=O)c1ccncc1)CC2.O=C(O)C(F)(F)F.O=C(O)C(F)(F)F,-9.47%
24,CCc1ncnc2c1CCN(C(=O)c1ccncc1F)CC2.O=C(O)C(F)(F)F,6.56%
